High-throughput results: PubChem BioAssay, National Center for Advancing Translational Sciences (NCATS)
Most compounds without a hit are left out; they make up all but 2.4% or so of the library.
D2 antagonist = antagonizes the human D2 dopamine receptor | P14416 | HEK293 TREx D2 cells, calcium flux, dopamine EC80 | inhibition, % at 10 µM | hit rate 2% among 340,000; in the data active means inhibition above about 30%; inactive means below that, where a call was filed; further: 0% is about no effect
Target sequence (P14416 whole entry, looked up): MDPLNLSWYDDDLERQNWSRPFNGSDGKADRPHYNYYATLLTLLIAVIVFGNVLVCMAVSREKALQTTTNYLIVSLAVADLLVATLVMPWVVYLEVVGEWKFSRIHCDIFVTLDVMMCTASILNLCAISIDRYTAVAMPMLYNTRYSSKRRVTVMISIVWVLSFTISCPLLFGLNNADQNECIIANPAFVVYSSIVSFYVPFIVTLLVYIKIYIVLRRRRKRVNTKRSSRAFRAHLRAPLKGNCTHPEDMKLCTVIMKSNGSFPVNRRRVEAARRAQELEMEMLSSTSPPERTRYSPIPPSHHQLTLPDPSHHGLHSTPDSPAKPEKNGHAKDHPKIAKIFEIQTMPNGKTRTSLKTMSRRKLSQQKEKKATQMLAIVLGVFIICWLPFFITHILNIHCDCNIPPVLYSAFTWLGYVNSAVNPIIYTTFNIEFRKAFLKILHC
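Inhibition of EC80 dopamine-driven calcium flux, recorded kinetically, defines activity here; cells are a tetracycline-induced HEK293 T-REx line expressing force-coupled D2.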
D2 ag-1 = agonists of human D2 dopamine receptor (beta-arrestin). P14416. DiscoveRx PathHunter D2 beta-arrestin, luminescence, 90 min; 100% = 57 uM dopamine signal. activation, % (no concentration beside the values). hit rate 0.084% among 360,000; in the data active means activation above about 40%; inconclusive means between about 15% and that limit
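Agonist mode: compounds alone added to overnight-plated D2 PathHunter cells for 90 min at 37 C, with 57 uM final dopamine (EC100) defining full response. Beta-arrestin recruitment detected by chemiluminescent reagent, read after 1 h at ambient temperature.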
D2 PAM-1 = positive allosteric modulators of human D2 dopamine receptor; P14416; DiscoveRx D2 beta-arrestin cells, luminescence, 90 min; 100% = 57 uM dopamine signal; potentiation, % (no concentration beside the values); hit rate 0.23% among 360,000; in the data active means potentiation above about 50%; inconclusive means mostly about 30% to 49%
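PathHunter beta-arrestin assay in DiscoveRx D2 cells. Compounds were added with an EC20 of dopamine (50 nM final) for 90 min at 37 deg C. Luminescence was read 1 h after detection reagent, with 57 uM dopamine as the EC100 control.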
D2 ag-2 = activates the human D2 dopamine receptor; P14416; HEK293 T-REx D2 cells, calcium flux agonist mode; activation, % at 2 µM; hit rate 0.53% among 340,000; AID 485358;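 active means activation over 3 SD above normal in the single-dose calcium agonist read, cut at about 30% in these data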; further: 0% is about no effect
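Tetracycline-induced HEK293 Trex cells with D2 receptor force-coupled to calcium signaling, plated overnight at 30 C and loaded with no-wash calcium dye. Calcium flux read kinetically for 180 s after compound addition; responses flag agonists.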
D2 PAM-2 = positive allosteric modulators of human D2 dopamine receptor | hit rate 0.34% among 340,000 | HEK293 T-REx D2, calcium flux, EC20 dopamine potentiation | potentiation, % at 10 µM | P14416 | AID 485347;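 active means potentiation over 3 SD above the plate norm, cut at about 30% in these data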; further: 0% is about no effect
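Potentiation of an EC20 dopamine calcium response measured kinetically over 180 s, after a preceding 180 s compound-only read flagging agonists. Cells: inducible Hek293 Trex D2 line, 4000/well, cultured overnight at 30 C before dye loading.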
Numbers without * were called inactive; ? = inconclusive; . = no result given; ! = not confirmed by another sample.

SMILES	D2 antagonist	D2 ag-1	D2 PAM-1	D2 ag-2	D2 PAM-2
O=C(OCn1nnc2ccccc2c1=O)c1ccco1	-12	0	-7	0	-6
CN1CCN(C(=O)Cn2c(-c3cccs3)cc3ccccc32)CC1	.	.	.	0	1
CC(SC1=Nc2ccccc2C2CC=NN12)C(=O)NC1(C#N)CCCCC1 (centres undefined)	5	-9	-27	44*	-29
O=C(CNC(=O)c1ccco1)NCC(=O)OCc1c(F)cccc1Cl	-2	2	4	1	13
CC(=O)c1sc2nsc(SCCN3CCOCC3)c2c1N	6	-3	-3	0	-3
N#Cc1ccccc1NC(=O)CN1CCN(c2ccccn2)CC1	-2	8	-1	10	-4
Cc1[nH]n2c(=O)c3c(nc2c1-c1ccccc1)CCCC3	-17	-3	-39	3	-18
C=CCc1ccccc1OCC(O)CN1CCN(c2ccccc2F)CC1 (centres undefined)	66*	1	-37	27	-26
O=c1[nH]cc(NCc2ccccc2)c(=O)[nH]1	.	0	-10	.	.
O=C(O)CCC(=O)N1CCc2cc(S(=O)(=O)N3CCC(Cc4ccccc4)CC3)ccc21	34*	-4	-4	1	1
COc1ccc(NC(=O)C2CCCN2S(=O)(=O)c2ccc(F)cc2)cc1 (centres undefined)	30*	-1	-7	1	-3
CCN(CC)c1ccc(NC(=O)c2cnn3c(C(F)F)cc(-c4ccccc4)nc23)cc1	.	.	.	0	-5
CC(C)C(=O)NC(C)C(c1cccs1)N1CCN(c2ccccc2)CC1 (centres undefined)	-10	1	-13	1	17
Cc1ccc(CN(Cc2ccco2)C(=O)c2ccccc2Br)o1	.	.	.	-1	8
c1ccc(-c2noc(CSc3nc4ccccc4o3)n2)cc1	-3	1	-7	-1	-5
COc1ccc(NC(=O)c2ccc3c(c2)C(=O)N(CC2CCCO2)C3=O)c(OC)c1 (centres undefined)	21	5	0	2	37*
O=c1c2ccccc2nc2n1CC/C2=C/N1CCN(c2cccc(C(F)(F)F)c2)CC1	48*	1	-19	0	-12
O=C(CN1CCCN(Cc2ccc(F)cc2Cl)C1=O)NC1CCCCCCC1	-7	-1	-16	1	-4
CC(Nc1oc(-c2ccc(COc3ccccc3)o2)nc1C#N)c1ccccc1 (centres undefined)	.	.	.	0	12
COc1cccc(CC2(CO)CCCN(Cc3ccc4c(c3)OCCO4)C2)c1 (centres undefined)	56*	-5	-6	0	-28
COc1ccc(OCc2cc(C(=O)NC(C)Cc3ccccn3)no2)c(Cl)c1 (centres undefined)	33*	9	-12	-1	-7
CCCCNc1c(-c2ccc(OC)c(SC3CCCCC3)c2)nc2ccc(C)cn12	.	48*	-9	.	.
CCCCNc1c(-c2ccc(SC3CCCCC3)c(OC)c2)nc2ccc(C)cn12	.	7	2	.	.
COc1ccc(O)c(CN2CCCC(N3CCN(c4ccccc4OC)CC3)C2)c1 (centres undefined)	1	6	-24	0	-11
COC(=O)C(C)Sc1ccc2nnc(CCNS(=O)(=O)c3ccccc3)n2n1 (centres undefined)	37*	6	-9	-1	7
SMILES	D2 antagonist	D2 ag-1	D2 PAM-1	D2 ag-2	D2 PAM-2
O=C(NCCc1ccccc1)C(=O)NCC1OCCN1S(=O)(=O)c1ccc(Br)cc1 (centres undefined)	31*	11	-4	0	-2
CCN(CC)CCN(C(=O)c1ccc2c(c1)CCCC2)c1nc2c(C)cccc2s1	60*	7	-16	1	-14
Fc1ccc(N2CCN(Cc3c[nH]c4ccccc34)CC2)cc1	93*	.	.	2	-23
COC(=O)c1ccc(OCC2c3cc(OC)c(OC)cc3CCN2C(=O)c2cccc(C)c2)cc1 (centres undefined)	.	.	.	0	6
CN1CCN(c2oc(/C=C/c3ccc(F)cc3)nc2C#N)CC1	.	.	.	0	-3
Cc1ccc(Cn2c(C)c(CNC3CCCCC3)c(C(=O)O)c2C)cc1	.	.	.	0	4
Nc1c(C(=O)c2ccccc2)sc2nsc(SCCN3CCOCC3)c12	2	1	2	32*	-4
Cc1ccc(C(C)C)cc1NC(=O)Nc1ccc([N+](=O)[O-])cc1	37*	9	-23	4	-23
Cc1nc2sc(C(=O)N(C)Cc3ccccc3)c(NC(=O)c3ccccc3)c2c(C)c1Cl	.	.	.	0	7
COC(=O)[C@@]1(Cc2ccc(F)cc2)[C@H]2c3cc(C(=O)N4CCCC4)n(CCc4ccc(O)c(O)c4)c3C[C@H]2CN1C(=O)c1ccccc1	96*	.	.	87*	-25
O=c1[nH]c(NNC(=S)NC2CCCCC2)nc2c1C1(CCCC1)Cc1ccccc1-2	38*	-1	-2	-2	14
Cc1cc(C)c(C#N)c(SCS(=O)Cc2ccccc2)n1 (centres undefined)	-13	2	-7	-1	-3
Cc1ccc(CN(C(=O)COc2ccccc2[N+](=O)[O-])c2ccccn2)cc1	.	.	.	.	-27
O=C(Nc1ccc(S(=O)(=O)NC2=NCCCCC2)cc1)c1cccs1	.	-3	1	.	.
CCc1ccc(OCC(=O)N(Cc2ccco2)Cc2ccccc2Cl)cc1	.	.	.	10	-3
CN(C)c1ccc(CN(Cc2ccco2)C(=O)COc2ccc(F)cc2)cc1	.	.	.	-1	.
CC(C)c1ccc(NC(=O)C(Cc2ccccc2)NS(=O)(=O)c2ccc3c(c2)CCC(=O)N3)cc1 (centres undefined)	.	.	.	0	-4
CN1CCN(CCCN2c3ccccc3Sc3ccc(Cl)cc32)CC1	72*	.	.	.	.
CCN(CC)CCSc1nnc2c3cc(F)ccc3n(Cc3ccccc3)c2n1	-27	0	-18	-2	-18
COc1ccc(NC(=S)N2CCC(N(C)CC3CCCO3)CC2)cc1 (centres undefined)	30*	0	-6	-3	13
COc1ccccc1NC(=O)CSc1nc2ccccc2nc1N1CC(C)OC(C)C1 (centres undefined)	-2	-3	-1	0	-8
O=C(NCCNC(=O)c1ccc(-c2ccc(Cl)c(Cl)c2)o1)c1cnccn1	-18	8	6	-1	102*
CC1CCCN(CC(O)COC(c2ccccc2)c2ccccc2)C1 (centres undefined)	50*	-1	-10	1	-10
COc1ccc(C(=O)/C=C/Nc2ccc(S(=O)(=O)Nc3cc(OC)nc(OC)n3)cc2)c(OC)c1	31*	-2	2	0	7
CCOC(=O)c1ccc(NC(=O)CSc2ncc(S(=O)(=O)c3ccc(C)c(Cl)c3)c(=O)[nH]2)cc1	.	.	.	-1	-1
O=C(NCCN1CCc2ccccc2C1)C1CC(=O)N(C2CCCC2)C1 (centres undefined)	33*	-2	-28	1	14
COc1cc(Cl)c(C)cc1NC(=O)c1ccccc1NC(=O)CN1CCN(c2ccccn2)CC1	.	0	7	.	.
CC(=O)Nc1cc[n+](C(C)C(=O)c2ccc(Br)cc2)cc1 (centres undefined)	54*	-4	-25	0	-23
O=C1CN(C(=O)COc2ccc(Cl)cc2Cl)c2ccccc2N1	30*	-2	3	1	-4
O=C(c1ccc(F)cc1)N1CCC(C(=O)N2CCN(Cc3ccc4c(c3)OCO4)CC2)CC1	31*	-2	-8	4	-12
